Compound activity from PubChem BioAssay.
An excerpt weighted towards active compounds, which were near 3% of everything screened.
SKOV3 invasion – inhibitors of ovarian cancer cell adhesion and invasion in omental model. SKOV3ip1-GFP adhesion/invasion on 3D omental model, fluorescence. Potency, µM (series often up to 45.8 µM), inactives show at the top dose activity change, negative = inhibition, hits mostly inhibitors. AID 1963576. 46,000 compounds, 0.1% hits;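 note: plate controls were DMSO wells for no effect and tomatine positive control wells for full effect; nearly all actives have a fitted effect of over 65% in size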
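Primary human omental fibroblast/mesothelial 3D culture pre-formed 48 h. SKOV3ip1-GFP cells added with compounds (0.36-46 umol/L), incubated 2 h RT/16 h 37 C, fixed; GFP cells quantified at 488/509 nm.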
p53null 32C tox – selectivity test: cytotoxicity in p53 null cells, permissive temperature | H1299-neo p53 null cells, ATP luminescence, 24 h, 32C | Potency, µM (series often up to 46.1 µM), inactives show top-dose activity change, negative = cytotoxicity, hits mostly cytotoxic | 55,000 compounds, 0.62% hits;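 note: 0% = DMSO only and -100% = full killing by 100 µM tamoxifen; nearly all actives have a fitted effect of over 55% in size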
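AC50 values derive from Hill modelling of qHTS concentration-response data (up to 46 uM) in H1299-neo cells. Cells were treated 24 h at 32C following overnight attachment at 37C; viability was read as cellular ATP.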
S16 F2sN tox – toxic to S16 Pmp22-F2sN Schwann cells; S16 Pmp22-F2sN Schwann cells viability, CellTiter-Glo, 24 h; Potency, µM (top dose mostly 57.5 µM), inactives show at the highest dose activity change, negative = cytotoxicity, actives largely listed as cytotoxic; 43,000 compounds, 0.48% hits; note: nearly all actives have a fitted effect of over 65% in size
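Viability was measured by CellTiter-Glo luminescence (15 min, room temperature). This followed 24 h at 37 °C of compound exposure (23 nL pin transfer) in S16 Pmp22-F2sN Schwann cells, 500-1,000 per well.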
PMP22 txn – PMP22 gene transcription modulation. S16 Pmp22-F2sN Schwann cells (luciferase reporters placed in the Pmp22 gene), FLuc/NLuc coincidence luminescence, 24 h. Potency, µM (highest dose often 57.5 µM), inactives show at the top dose activity change, negative = inhibition, most hits filed as inhibitors. 43,000 compounds, 2% hits. AID 1508649; active = clear falling dose curves in both reporters; inconclusive = both reporters move, but less clearly or upward; inactive = either reporter flat; the % is the NLuc reporter signal
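Schwann cells carrying the coincidence reporter were exposed to library compounds for 24 h at 37C, then lysed and read for FLuc and, after quenching, NLuc luminescence on a CCD imager.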
p53null 39C tox – kills p53 null cells at the nonpermissive temperature; 55,000 compounds, 0.97% hits; AID 904; H1299 p53-null (neo) cells, 39C, ATPlite viability, 24 h; Potency, µM (doses to about 46.1 µM), without a hit: at the highest dose activity, negative = cell killing, hits mostly cytotoxic;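 note: 0% = DMSO only and -100% = full killing by 100 µM tamoxifen; nearly all actives have a fitted effect of over 50% in size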
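Concentration-response (up to 46 uM) was run for 24 h at the nonpermissive 39C on H1299-p53A138V or H1299-neo cells. ATP content was measured with ATPlite luminescence. AC50 values were Hill-modeled after normalizing between DMSO and 100 uM tamoxifen killing.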
pS6 MEF inh – inhibitors of mTORC1 signaling in Tsc2-/- p53-/- MEF cells | Tsc2-/- p53-/- MEF, phospho-rpS6 immunofluorescence/PI, 24 h | Potency, µM (top dose mostly 38.3 µM), for the others: top-dose activity change, negative = inhibition, hits mostly inhibitors | 44,000 compounds, 0.78% hits;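 note: plate controls were DMSO for no effect and rapamycin for full effect; nearly all actives have a fitted effect of over 50% in size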
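Immunofluorescence of rpS6 phosphorylation in Tsc2-/-, p53-/- MEFs after 24 h compound exposure, normalized to propidium iodide signal. Activity is expressed as % positive cells, thresholded with 7.5 nM rapamycin.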
Active calls of the source: *. Unless noted, calls come from the whole dose curve; as a rule, active = well fitted curve in the direction sought with a large enough effect; inconclusive = small, poorly fitted or top-dose-only effect, or another doubt; inactive = no such curve, though single readings can be large; an effect the other way counts as inactive or inconclusive. Unless noted, % is set by controls: 0 for no effect and ±100 for the full control effect; potency is the fitted concentration of half-maximal effect.

CCSc1ncc(Cl)c(C(=O)Nc2ccccc2)n1 was read as p53null 32C tox -14.8%.
For CCn1c(C)cc(/C=C2/SC(=S)NC2=O)c1C the results were p53null 32C tox 17.8µM*.
CCCCN(Cc1ccco1)C(=O)c1cc2c(s1)-c1c(C)cccc1OC2 was read as SKOV3 invasion -20.7%, p53null 32C tox 31.3%, S16 F2sN tox -29.0%, PMP22 txn inconclusive, p53null 39C tox 11.6% and pS6 MEF inh -1.3%.
Screening CCCN1C(=O)C(O)(CC(=O)c2ccc(C(C)C)cc2)c2ccccc21 (stereo unspecified) returned SKOV3 invasion -7.7%, p53null 32C tox 4.1%, S16 F2sN tox inconclusive, PMP22 txn -15.3%, p53null 39C tox -5.8% and pS6 MEF inh 13.1µM*.
COc1ccc(OC)c(C2c3c(-c4ccc(Br)cc4)n[nH]c3C(=O)N2c2ccc(Cl)cc2)c1 (stereo unspecified) was read as SKOV3 invasion inconclusive, p53null 32C tox 33.5%, S16 F2sN tox inconclusive, PMP22 txn inconclusive, p53null 39C tox 2.6% and pS6 MEF inh -12.4%.
Screening O=C(Nc1cccc(Cl)c1)Nc1ncc(CCNc2ncnc3ccsc23)s1 returned SKOV3 invasion -5.1%.
Screening Cc1ccc(CN(Cc2ccco2)C(=O)COc2ccc(C)c(C)c2)cc1 returned SKOV3 invasion inactive, p53null 32C tox 5.0%, S16 F2sN tox -8.4%, PMP22 txn -88.5%, p53null 39C tox 0.2% and pS6 MEF inh -12.2%.
COc1ccc(CCC(=O)Nc2nc3ccc(Cl)cc3s2)cc1OC was read as SKOV3 invasion 17.6%.
COc1ccc(-n2c(SCc3nc(-c4ccc(C)cc4)no3)nnc2-c2ccncc2)cc1 was read as SKOV3 invasion inactive, p53null 32C tox -1.2%, S16 F2sN tox -9.6%, PMP22 txn inconclusive, p53null 39C tox 4.1% and pS6 MEF inh -2.0%.
Screening COc1cc(O)c2c(c1)C1OC1C[C@H](O)[C@H](O)C(=O)C=CC[C@H](C)OC2=O (stereo partly specified) returned SKOV3 invasion -27.3%.
O=C(NC1CCN(Cc2ccccc2)CC1)c1ccc(Cn2c(=O)c3ccccc3n(Cc3ccc(F)cc3)c2=O)cc1 was read as SKOV3 invasion 2.5%, p53null 32C tox 38.3%, S16 F2sN tox inconclusive, PMP22 txn inconclusive, p53null 39C tox 4.0% and pS6 MEF inh 3.29µM*.
Screening COc1cc(C)c(Sc2cnc(NC(=O)c3ccc(CNC(C)C(C)(C)C)cc3)s2)cc1C(=O)N1CCN(C(C)=O)CC1 (stereo unspecified) returned SKOV3 invasion 19.0%.
CC(=O)OCC(=O)[C@@]12OC(C)(C)O[C@H]1C[C@H]1[C@@H]3C[C@H](F)C4=CC(=O)C=C[C@]4(C)[C@@]3(F)[C@@H](O)C[C@@]12C was read as SKOV3 invasion 25.4%.
Cc1c(NC(=O)OC[C@@H]2COCCN2)cn2ncnc(Nc3ccc4c(cnn4Cc4cccc(F)c4)c3)c12 was read as SKOV3 invasion -15.3%.
`Cc1cc(C)cc(NC(=O)c2ccc3c(c2)nnn3C2CCCC2)c1` gave SKOV3 invasion 4.1%, p53null 32C tox -8.7%, S16 F2sN tox 11.2µM*, PMP22 txn inconclusive, p53null 39C tox -14.0% and pS6 MEF inh -22.7%.
CCOC(=O)c1ccc(NC(=O)c2nc(S(=O)(=O)Cc3ccccc3)ncc2Cl)cc1 was read as SKOV3 invasion inconclusive, p53null 32C tox -8.5%, S16 F2sN tox 5.01µM*, PMP22 txn 1.89µM*, p53null 39C tox 23.1% and pS6 MEF inh inconclusive.
Screening Cc1ccc2nc(N(Cc3cccnc3)C(=O)CCS(=O)(=O)c3ccccc3)sc2c1 returned SKOV3 invasion 38.9%, p53null 32C tox -4.4%, S16 F2sN tox 17.8µM*, PMP22 txn inconclusive, p53null 39C tox 8.4% and pS6 MEF inh -4.7%.
Screening COCCCNC(=O)c1[nH]c2cc(OC)ccc2c1Sc1ccc(C)cc1 returned SKOV3 invasion 0.5%, p53null 32C tox -13.0%, S16 F2sN tox 15.0%, p53null 39C tox 15.8µM* and pS6 MEF inh -1.2%.
For Nc1nc2[nH]cc(CCc3ccc(C(=O)N[C@@H](CCC(=O)O)C(=O)O)cc3)c2c(=O)[nH]1 the results were SKOV3 invasion 1.2%.
For Cc1cccc(C(=O)Nc2ccc3nc(SCCOc4ccccc4)sc3c2)c1 the results were SKOV3 invasion inactive, p53null 32C tox -9.9%, S16 F2sN tox 18.7%, PMP22 txn inconclusive, p53null 39C tox -1.2% and pS6 MEF inh 0.5%.
CC(C)(C)C(=O)Nc1ccc(Cl)c(-c2nc3ccccc3[nH]2)c1 was read as SKOV3 invasion -3.5%, p53null 32C tox 0.1%, S16 F2sN tox 15.4%, PMP22 txn -3.9%, p53null 39C tox 5.7% and pS6 MEF inh -0.1%.
`Oc1c(C(Nc2ccccn2)c2ccccc2F)ccc2cccnc12` (stereo unspecified) gave SKOV3 invasion 0.8%, p53null 32C tox inconclusive, S16 F2sN tox 2µM*, PMP22 txn inconclusive, p53null 39C tox 3.98µM* and pS6 MEF inh inconclusive.
`O=C(/C=C/Nc1ccccc1F)c1cccs1` gave p53null 32C tox 11.2µM*.
Cc1ccc(C)c(Nc2nn3c(=O)c4ccc(C(=O)NC5CCCCC5)cc4nc3s2)c1 was read as SKOV3 invasion -2.2%, p53null 32C tox -3.9%, S16 F2sN tox -19.4%, PMP22 txn -20.6%, p53null 39C tox 11.6% and pS6 MEF inh -2.3%.
COc1cc2nc(SCC(=O)Nc3ccc(F)cc3)n3nc(CCn4c(C)nc5ccccc54)nc3c2cc1OC was read as SKOV3 invasion inactive, p53null 32C tox 12.0%, S16 F2sN tox 17.3%, PMP22 txn -18.2%, p53null 39C tox 20µM* and pS6 MEF inh -15.8%.
Screening CCCCN1C(=O)C(O)(CC(=O)c2ccc(CC)cc2)c2cc(Br)ccc21 (stereo unspecified) returned SKOV3 invasion -0.6%, p53null 32C tox 64.5%, S16 F2sN tox inconclusive, PMP22 txn inconclusive, p53null 39C tox inconclusive and pS6 MEF inh 16.5µM*.
COc1ccc(-c2n[nH]c3c2C(c2ccc(O)cc2)N(c2ccc(Br)cc2)C3=O)cc1 (stereo unspecified) was read as SKOV3 invasion -9.2%, p53null 32C tox -23.8%, S16 F2sN tox inconclusive, PMP22 txn inconclusive, p53null 39C tox -12.0% and pS6 MEF inh 14.7µM*.
`Cc1c(Cl)cccc1Nc1nn2c(=O)c3ccc(C(=O)N(C)Cc4ccccc4)cc3nc2s1` gave SKOV3 invasion 0.1%, p53null 32C tox -6.4%, S16 F2sN tox 1.2%, PMP22 txn -24.7%, p53null 39C tox -0.6% and pS6 MEF inh 0.1%.
For NC(=O)c1nn2c(C(F)(F)F)cc(-c3ccc(Br)cc3)nc2c1Cl the results were SKOV3 invasion -3.4%, p53null 32C tox -7.2%, S16 F2sN tox 28.2µM*, PMP22 txn -18.9%, p53null 39C tox 11.9% and pS6 MEF inh -2.1%.
